Measured values as given in PubChem BioAssay AID1159580 (chemical genetic matrix, 2015).
“And” between values parts separate entries of the source, which are not always exact repeats. Identical values can stand only once. Hit rate of the full screen: of about 5,500 compounds, about 2,000 (36%) were called active. Roughly 18% stayed inconclusive and do not appear here. Cut-off read from the data, not from the text of the source: active = normalized growth mostly below about 0.91 (no sharp cut-off); inconclusive = no clear call, values can overlap the other calls; inactive = mostly above about 0.92. The list shows a part of the results.

Assay: chemical genetic growth profiling, strain panel (AID 1159580);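 note: tested at 20 µM; growth read once vehicle control cultures reached saturation at 30 °C; 1 = growth at the plate median or of vehicle wells; lower values mean less growth of the strain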
Conditions: S. cerevisiae deletion strains, growth OD

Measured: normalized growth

CCC(=O)OC1[C@@H]2CC3=C4CC(=O)O[C@@H](c5ccoc5)[C@]4(C)CCC3[C@@](C)(C2=O)[C@@H](CC(=O)OC)C1(C)C (stereo partly specified)
inactive: locus YAL021C, strain ccr4, active compounds read low 1.03 | locus YAL026C, strain drs2, active compounds read low 0.973 | locus YAL030W, strain snc1, active compounds read low 0.998 | locus YBL061C, strain skt5, active compounds read low 0.992 | locus YBR009C, strain hhf1, active compounds read low 0.992 | locus YBR021W, strain FUR4, active compounds read low 1.01 | locus YBR023C, strain chs3, active compounds read low 0.995 | locus YBR171W, strain sec66, active compounds read low 0.983 | locus YBR229C, strain ROT2, active compounds read low 1 | locus YBR231C, strain swc5, active compounds read low 0.989 | locus YBR279W, strain paf1, active compounds read low 0.999 | locus YCL011C, strain gbp2, active compounds read low 1.01 | locus YCL016C, strain dcc1, active compounds read low 1.01 | locus YCL029C, strain bik1, active compounds read low 1.02 | locus YCL061C, strain MRC1, active compounds read low 0.998 | locus YCL069W, strain vba3, active compounds read low 0.995 | locus YCR088W, strain abp1, active compounds read low 0.996 | locus YDL005C, strain med2, active compounds read low 0.978 | locus YDL035C, strain GPR1, active compounds read low 1 | locus YDL040C, strain nat1, active compounds read low 0.976 | locus YDL074C, strain BRE1, active compounds read low 1.01 | locus YDL101C, strain DUN1, active compounds read low 1 | locus YDL185W, strain tfp1, active compounds read low 1.02 | locus YDL192W, strain arf1, active compounds read low 1.01 | locus YDR001C, strain nth1, active compounds read low 0.992 | locus YDR069C, strain doa4, active compounds read low 0.982 | locus YDR101C, strain arx1, active compounds read low 1.02 | locus YDR137W, strain rgp1, active compounds read low 0.901 | locus YDR159W, strain sac3, active compounds read low 0.991 | locus YDR162C, strain NBP2, active compounds read low 0.999 | locus YDR195W, strain ref2 0.984 | locus YDR297W, strain sur2, active compounds read low 0.994 | locus YDR318W, strain mcm21, active compounds read low 1.01 | locus YDR334W, strain swr1, active compounds read low 0.982 | locus YDR335W, strain msn5, active compounds read low 0.996 | locus YDR388W, active compounds read low 1.01 | locus YDR392W, strain spt3, active compounds read low 0.837 | locus YDR502C, strain sam2, active compounds read low 1.02 | locus YEL003W, strain gim4, active compounds read low 0.989 | locus YEL037C, strain rad23, active compounds read low 0.984 | locus YEL061C, strain CIN8 (second series), active compounds read low 0.986 | locus YEL061C, strain CIN8, active compounds read low 0.992 | locus YER015W, strain faa2, active compounds read low 1 | locus YER016W, strain bim1, active compounds read low 0.991 | locus YER110C, active compounds read low 1.02 | locus YER111C, strain swi4, active compounds read low 0.977 | locus YER155C, strain BEM2 (second series), active compounds read low 1 | locus YER155C, strain BEM2, active compounds read low 0.998 | locus YER167W, strain BCK2, active compounds read low 0.994 | locus YFR010W, strain ubp6, active compounds read low 0.984 | locus YGL078C, strain dbp3, active compounds read low 1 | locus YGL086W, strain mad1, active compounds read low 1 | locus YGL167C, strain pmr1, active compounds read low 0.989 | locus YGL173C, strain kem1, active compounds read low 0.979 | locus YGL227W, strain vid30, active compounds read low 0.988 | locus YGL240W, strain doc1, active compounds read low 0.99 | locus YGL248W, strain PDE1, active compounds read low 1 | locus YGL253W, strain hxk2, active compounds read low 0.954 | locus YGR135W, strain pre9, active compounds read low 1.02 | locus YGR252W, strain gcn5, active compounds read low 1.05 | locus YHR013C, strain ard1, active compounds read low 0.966 | locus YHR027C, strain rpn1, active compounds read low 0.988 | locus YHR030C, strain SLT2, active compounds read low 1 and 0.969 | locus YHR079C, strain IRE1 (second series), active compounds read low 1.01 | locus YHR079C, strain IRE1, active compounds read low 0.987 | locus YHR094C, strain hxt1, active compounds read low 1.01 | locus YHR129C, strain ARP1, active compounds read low 1 | locus YHR142W, strain chs7, active compounds read low 1.01 | locus YHR200W, strain rpn10, active compounds read low 1.02 | locus YIL066C, strain RNR3, active compounds read low 0.999 | locus YIL073C, strain SPO22, active compounds read low 1.05 | locus YIL125W, strain kgd1, active compounds read low 1.01 | locus YIR030C, strain dcg1, active compounds read low 1.01 | locus YJL092W, strain hpr5, active compounds read low 0.995 | locus YJL095W, strain BCK1 (second series), active compounds read low 0.995 | locus YJL095W, strain BCK1, active compounds read low 0.992 and 0.999 | locus YJL115W, strain asf1, active compounds read low 0.989 | locus YJL129C, strain trk1, active compounds read low 0.974 | locus YJL134W, strain LCB3, active compounds read low 0.998 | locus YJL154C, strain vps35, active compounds read low 0.996 | locus YJL164C, strain tpk1, active compounds read low 1.01 | locus YJL166W, strain qcr8, active compounds read low 1 | locus YJL168C, strain set2, active compounds read low 1 | locus YJL187C, strain SWE1 (second series), active compounds read low 1.01 | locus YJL187C, strain SWE1, active compounds read low 0.998 | locus YJR043C, strain POL32, active compounds read low 1.02
